Data: PMC4336329 (PLoS ONE, 2015)
In all, about 310,000 compounds went through this assay and about 14,000 (4.5%) showed an effect of 50% or more. The effect is printed as a negative number. The sample holds strong results, similar compounds and a random draw of the others, so the mix is not that of the screen.

Target: human ether-à-go-go-related gene (hERG) potassium channel (human, UniProt Q12809)
Experiment: primary screen, population patch clamp on CHO cells stably expressing hERG; higher = less effect of the substance
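Further: peak tail current of the secondary pulse compared with the same well before compound.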

Chain of human ether-à-go-go-related gene (hERG) potassium channel (Q12809 whole entry, looked up): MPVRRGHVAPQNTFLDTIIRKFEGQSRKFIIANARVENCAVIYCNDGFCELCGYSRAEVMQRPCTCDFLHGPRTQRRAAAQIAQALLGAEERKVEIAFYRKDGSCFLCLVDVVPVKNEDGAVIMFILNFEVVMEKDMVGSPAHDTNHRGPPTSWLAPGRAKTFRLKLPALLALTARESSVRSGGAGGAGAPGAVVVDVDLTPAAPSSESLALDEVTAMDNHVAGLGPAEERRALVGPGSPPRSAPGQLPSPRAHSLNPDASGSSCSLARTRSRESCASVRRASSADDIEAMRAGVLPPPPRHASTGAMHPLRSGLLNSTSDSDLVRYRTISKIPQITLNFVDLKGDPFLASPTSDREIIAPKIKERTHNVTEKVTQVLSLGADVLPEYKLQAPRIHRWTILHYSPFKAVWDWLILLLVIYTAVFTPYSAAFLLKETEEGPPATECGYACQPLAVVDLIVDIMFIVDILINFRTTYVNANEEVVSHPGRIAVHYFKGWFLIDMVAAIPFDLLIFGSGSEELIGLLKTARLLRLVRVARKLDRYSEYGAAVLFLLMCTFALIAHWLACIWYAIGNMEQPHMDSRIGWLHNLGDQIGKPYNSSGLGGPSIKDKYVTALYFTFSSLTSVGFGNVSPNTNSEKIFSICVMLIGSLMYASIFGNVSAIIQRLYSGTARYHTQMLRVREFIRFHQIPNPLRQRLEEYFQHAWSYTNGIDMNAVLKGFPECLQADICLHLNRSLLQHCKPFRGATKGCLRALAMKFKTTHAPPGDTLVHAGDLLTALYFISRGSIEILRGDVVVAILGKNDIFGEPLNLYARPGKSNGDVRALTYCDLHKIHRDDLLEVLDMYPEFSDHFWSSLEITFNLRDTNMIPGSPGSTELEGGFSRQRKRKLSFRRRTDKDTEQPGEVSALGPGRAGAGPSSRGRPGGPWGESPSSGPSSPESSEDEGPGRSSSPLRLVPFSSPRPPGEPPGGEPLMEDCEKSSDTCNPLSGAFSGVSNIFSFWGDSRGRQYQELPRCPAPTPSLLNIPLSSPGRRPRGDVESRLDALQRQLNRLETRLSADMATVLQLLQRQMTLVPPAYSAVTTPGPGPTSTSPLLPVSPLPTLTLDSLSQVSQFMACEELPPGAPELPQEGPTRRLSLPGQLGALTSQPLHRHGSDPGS

Compound	hERG current change (%, negative = inhibition) at 10uM [%]
Cc1sc2ncnc(NCC3COc4ccccc4O3)c2c1C (centres unmarked)	-13.6
Cc1cnc(CN2CCc3c([nH]c4ccccc34)C2C2CCCCC2)[nH]1 (centres unmarked)	-62.6
CCOC(=O)c1c(C)n(Cc2ccco2)c2c1cc(O)c1ccccc12	6.11
Cn1c(=O)n(Cc2ccc(Cl)cc2)c(=O)c2c1nc1n2CCN1Cc1ccco1	-21.5
O=C(N/N=C/c1ccc[nH]1)c1ccccc1OCc1ccccc1Cl	-25.5
Cc1sc2nc(CSc3ccccc3)nc(N3CCOCC3)c2c1C	2.04
Cl.c1ccc2c(c1)oc1c(NCCCn3ccnc3)ncnc12	-58.7
Cc1nc2ccccc2c(=O)n1NC(=O)c1cncc(Br)c1	14.9
CCCNCc1cc(OC)c(OCC(=O)NCCc2ccccc2)cc1Br	-38.1
CCC(CC)C(=O)Nc1c(C(=O)N2CCN(c3ccccc3)CC2)oc2ccccc12	3.17
CN1CCN(c2c(/C=N/O)c3ccccc3n2C)CC1	-51.5
CC(C)CNC(=O)CSc1nc2nn(-c3ccccc3)c(=O)c-2c2n1CCCCC2	-18
COc1ccc(-c2nc3ccccc3c(=O)n2N)cc1	-13.7
O=C(NCCCN1CCN(CCCNC(=O)c2ccc(F)cc2)CC1)c1ccc(F)cc1	-51.1
Cc1cc(NCCCN2CCOCC2)n2nc(C)c(-c3ccccc3)c2n1	-14.6
Cc1ccc2c(CC(=O)Nc3cccc(S(=O)(=O)N4CCOCC4)c3)coc2c1	-51.4
COc1cccc(NC(=S)N(CCCN2CCC(C)CC2)Cc2cccs2)c1	-59.2
O=[N+]([O-])c1cc(Cl)ccc1NCCc1ccccn1	-16.8
O=C(Nc1ccccc1N1CCCC1)c1ccc(F)c(S(=O)(=O)N2CCOCC2)c1	-22.5
CCCCNC(=O)c1cn(CC)c2ccc(S(=O)(=O)N3CCCC3)cc2c1=O	-38.1
CCOC(=O)c1oc2ccccc2c1CN1CC(C)OC(C)C1 (centres unmarked)	-0.576

Compound	hERG current change (%, negative = inhibition) at 10uM [%]
CSCCCNC(=O)c1ccc(OC2CCN(CCc3ccccc3)CC2)cc1	-75.2
Cc1cccc(OCc2n(CC(=O)OC3CC(C)CCC3C(C)C)c3ccccc3[n+]2C)c1.[Cl-] (centres unmarked)	-75
CN1C(=O)C(=Cc2coc3ccccc3c2=O)C(=O)N(C)C1=O	2.32
COc1ccc(-c2nnn(CC(=O)N(C3CCCCC3)C(C)C(=O)NC3CCCC3)n2)cc1OC (centres unmarked)	-22.1
CC(OC(=O)c1cccc(-n2cnnn2)c1)C(=O)NCc1ccccc1 (centres unmarked)	0.976
Cl.NC(=NCCc1ccccc1)c1cccc([N+](=O)[O-])c1	-57.7
CN(CC(=O)Nc1ccccc1Cl)C(=O)COC(=O)C1=COCCO1	5.89
O=c1sc2ccccc2c(N2CCCC2)c1[N+](=O)[O-]	6.33
C/C(=N\Nc1ccccn1)c1ccc(OC(F)F)cc1	-71.3
O=C(/C=C/c1ccc(OC(F)F)cc1)OCC(=O)N1CCN(C(=O)c2ccco2)CC1	-71
O=C(Nc1ccn(Cc2c(F)c(F)cc(F)c2F)n1)c1ccc(COc2cc(Cl)ccc2Cl)o1	6.83
CCSc1nnc(NC(=O)COc2ccc(Cl)cc2)s1	24
CC(C)(C)c1cc(NC(=O)Nc2ccccc2OC(F)(F)F)no1	26.4
CCOC(=O)c1cc2sccc2n1CCCN1C(=O)c2ccccc2C1=O	6.01
Cc1cccc(NC(=O)CCc2nc3sc4c(c3c(=O)[nH]2)CCCC4)c1	10.8
Cc1cc(C(=O)OCC(=O)Nc2cc(C(F)(F)F)ccc2N2CCOCC2)c(C)o1	-0.421
Cc1cc(C(=O)NNC(=S)Nc2ccccc2C)cs1	18.8
C=C(c1ccccc1O)n1ccnc1	27.8
CCOc1ccccc1N1CCN(Cc2cnc(-c3ccccc3)[nH]2)CC1	-40.6
COc1ccc(C(CCN2CCCC(C)C2)c2c(OC)cc(OC)c3c(C)cc(=O)oc23)cc1 (centres unmarked)	-74.3
CN1CCC(N(C)C(=S)Nc2ccc(F)cc2)CC1	21.3

Compound	hERG current change (%, negative = inhibition) at 10uM [%]
Cn1cnnc1SCCNS(=O)(=O)c1ccccc1	10.8
Cc1nc(NC(=O)CSc2nnc(Cn3nnc4ccccc43)n2C)sc1C	0.783
Cl.N=c1n(CCN2CCCCC2)c2ccccc2n1CC(O)COc1ccccc1 (centres unmarked)	-68.2
O=[N+]([O-])c1ccc(Sc2ccc(F)cc2)nc1	11.2
Cc1nc2c(-c3ccc(F)cc3)c(C)nn2c(C)c1CCC(=O)NCCN1CCOCC1	-24.3
O=C(Nc1cc(Sc2ccccn2)cc([N+](=O)[O-])c1)c1ccc([N+](=O)[O-])cc1	-6.06
Cc1cc(NC(=O)CSc2nnc(-c3ccco3)n2Cc2ccccc2)no1	-44.3
CCN(CC(=O)Nc1ccccc1OC)C(=O)CSCc1ccc(C)cc1	-2.36
Cc1cccc(C)c1NC(=O)COC(=O)c1ccc2c(c1)OCO2	-4.84
COc1cccc(N2CCN(C3CC(=O)N(c4ccc(F)c(Cl)c4)C3=O)CC2)c1 (centres unmarked)	-12.6
O=C1CCN(CCCc2ccccc2)CCN1[C@H](CO)Cc1ccccc1	-40.6
Cn1ccs/c1=N\C(=O)Nc1cccc(Cl)c1	0.433
CCOC(=O)C1(Cc2ccccc2C(F)(F)F)CCN(C2CCSC2)CC1 (centres unmarked)	-25.2
Cc1[nH]c(-c2ccc(F)cc2)cc1C(=O)N1CCN(c2cccc(Cl)c2)CC1	-12
O=C(c1cccc(N2C(=O)c3ccccc3C2=O)c1)N1CCCCCC1	2.21
O=C(Nc1ccc2c(c1)OCCO2)C1CCN(C(=O)c2ccc(Cl)cc2)CC1	-12.5
O=C(CCS(=O)(=O)c1ccc(Br)s1)NC1CCCC1	6.05
CCn1c(Cc2ccccc2)nnc1SCC(=O)c1cccc([N+](=O)[O-])c1	-24
C(#Cc1ccccc1)CN1CCOCC1.Cl	22.9
CC(C)n1c(O)c(N=NC(=O)CNC(=O)Cc2ccc(Cl)cc2)c2ccccc21	-39.1
Cc1ccc2nc(N(CCCN(C)C)C(=O)CS(=O)(=O)c3ccccc3)sc2c1.Cl	-22.7

Compound	hERG current change (%, negative = inhibition) at 10uM [%]
COn1c(SCc2ccc(C)cc2C)nc2ccccc2c1=O	7.64
COc1ccc(CNC(=O)C(=O)NCC2OCCN2S(=O)(=O)c2ccc(F)cc2)cc1 (centres unmarked)	-3.41
CCC(C)n1c(SCc2ccc([N+](=O)[O-])cc2)nc2ccsc2c1=O (centres unmarked)	-11.6
COC(=O)c1ccccc1NC(=S)NC(NC(=O)c1ccccc1[N+](=O)[O-])C(Cl)(Cl)Cl (centres unmarked)	-1.4
COc1ccc2[nH]c3c(c2c1)CCN1C(=O)N([C@@H](C)C(=O)NCc2ccco2)C(=O)[C@]31C	-53.8
O=C(Nc1cccc2ccccc12)c1cccc([N+](=O)[O-])c1	11.6
COCc1[nH]nc2c1C(c1c(F)cccc1Cl)C(C#N)=C(N)O2 (centres unmarked)	-3.01
COc1ccc(Cl)cc1NC(=O)CN(C)C(=O)c1ccc(N2CCCCCC2)c([N+](=O)[O-])c1	5.32
N/C(=N\OC(=O)Nc1ccccc1)c1ncc([N+](=O)[O-])s1	-2.31
CCN(CC(=O)NCc1ccc(Cl)cc1)C(=O)CCOc1ccc(C)cc1	-82.6
Cc1cc(C)c[n+](CC(=O)c2ccc(-c3ccccc3)cc2)c1.[Br-]	-45.3
CC1(C)Cc2cccc(OCC(=O)N3CCN(c4ccccc4F)CC3)c2O1	-22.4
CC(=O)Nc1ccc(N2CCN(c3ccc(F)cc3)CC2)cc1	18.4
O=c1[nH]nc(-c2ccc(F)cc2)cc1Cc1ccccc1	3.89
O=C(NCC(c1cccnc1)N1CCN(c2ccccc2)CC1)OCc1ccccc1 (centres unmarked)	-45.9
CN1C[C@@H]2C[C@@H](c3ccc(C#CC(C)(C)O)s3)N3CCC[C@@]23C1=O	9.88
CCCCOc1cc(CC2CNC(=O)N2)ccc1OC (centres unmarked)	-2.83
COc1cc(CNC(=O)c2ccc3c(c2)S(=O)(=O)c2ccccc2C3=O)cc(OC)c1	-0.0926
Nc1ccc2c(c1)COC2=O	4.55
O=C(NCc1ccco1)C12CN(Cc3ccccc3)CC1C(c1cccc([N+](=O)[O-])c1)=NO2 (centres unmarked)	-46.6
